Shown are actives, neighbours in structure and some others; about 7.9% of the full set was active somewhere.
HCV inhibitor – blocks hepatitis C virus; 340,000 tested, 3.4% active; AID 651820; Potency, µM (top dose mostly 41.8 µM), for inactives: at the highest dose activity change, negative = inhibition, usual class: inhibitors; Huh7.5.1 HCVcc-Cre infection, luciferase reporter, 44 h; active = well fitted inhibition curve with a large enough effect; inconclusive = small, poorly fitted or top-dose-only effect, or another doubt; inactive = no such curve, though single readings can be large or run the other way; note: potency is the fitted concentration of half-maximal effect
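Whole-lifecycle infectious HCVcc-Cre system; cells 1,000/well, compound then virus (~0.5 moi) added 4 h after plating, 44 h culture. Luciferase read 15 sec following 15 min substrate incubation, room temp.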
Marburg entry inh – inhibitors of Marburg virus binding or cell entry; 300,000 tested, 1.8% active; Marburg virus pseudotyped entry inhibition, cell reporter; Potency, µM (highest dose often 37.8 µM), for the others: at the highest dose activity change, negative = inhibition, hits mostly inhibitors; calls by dose curve; tested in HEK293 cells; note: potency is the fitted concentration of half-maximal effect
HCMV inh – blocks human cytomegalovirus replication; 410,000 tested, 4.5% active; HFF cells, HCMV-luciferase reporter, 72 h; hits give low values; activity change, negative = inhibition, % at 57.5 µM; in the data active = activity change below about -60%; inconclusive = no clear call, values can overlap the other calls; inactive = above about -39%
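Human foreskin fibroblasts infected with luciferase-reporter HCMV at MOI 1 PFU/cell, compounds at two doses. Luciferase measured 72 h post infection; normalized to buffer-only basal and Salinomycin (10uM) controls.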
FMDV inh – antivirals against foot and mouth disease virus. FMDV antiviral cell-based qHTS. Potency, µM (highest dose often 57.9 µM), inactives show at the highest dose activity change, negative = inhibition, hits mostly inhibitors. 410,000 tested, 1.2% active. AID 1159524; calls by dose curve; tested in HEK293T cells; note: read-out not given here; potency is the fitted concentration of half-maximal effect; nearly all actives have a fitted effect of over 45% in size
LASV entry inh – inhibitors of Lassa virus binding or cell entry; Lassa virus pseudotype entry inhibition, cell reporter; Potency, µM (top dose mostly 37.9 µM), for inactives: at the highest dose activity change, negative = inhibition, most hits filed as inhibitors; 300,000 tested, 1.2% active; calls by dose curve; tested in HEK293 cells; note: potency is the fitted concentration of half-maximal effect; nearly all actives have a fitted effect of over 50% in size
* marks the source's active call; other numbers are inactive results; ? = inconclusive; / = not tested or not shown; ! = not confirmed by another sample; [ ] = dose if it differs, or a comment. % is set by controls: 0 for no effect and ±100 for the full control effect.

SMILES | HCV inhibitor | Marburg entry inh | HCMV inh | FMDV inh | LASV entry inh
COc1ccc(-c2nc(CCNC(=O)c3ccco3)cs2)cc1OC | ? | ? | -101.1* | -1.1% | ?
CN(C)CCNC(=O)c1cccc(-c2cc(NC=O)c3ncc(-c4cccc(C(F)(F)F)c4)n3c2)c1 | / | / | -61.5* | -2.1% | /
Cc1cccc(C)c1NC(=O)CN1CCC(Cc2ccccc2)CC1 | / | / | -11.6 | -17.8% | /
CCc1nc2sc3c(O)cc(=O)[nH]c3c2cc1C | 1.8% | 2.8%[46.1 µM] | -80.9* | -1.2% | -0.1%[46.1 µM]
O=S(=O)(c1ccc(-c2csc(Nc3ccc(Br)cc3)n2)cc1)N1CCCC1 | ? | -18.4% | -72.6* | ? | -6.8%
COC(=O)[C@@H]1CCCN1Cc1ccc2c(c1)CN(Cc1cccn1-c1ccc(Cl)cn1)CCO2 | / | / | / | -1.7% | /
O=C(Nc1ccc(Br)cc1)c1ccc(F)c(S(=O)(=O)N2CCCc3ccccc32)c1 | / | / | -98.7* | ? | ?
Cc1ccc(Nc2cc(C)nc(NCc3ccccc3)n2)cc1 | 10µM* | 8.2µM* | -83.5* | -27.9% | 25.9µM*
COc1ccc(NC(=O)/C=C/c2cccc(Br)c2)cn1 | ? | ? | 39.2 | -26.3% | ?
COc1ccc(OC)c(C2C=C(C34CC5CC(CC(C5)C3)C4)NC(=S)N2)c1 (stereo not given) | 2.51µM* | 7.08µM* | ? | -0.9% | ?
CSc1ncc2c(n1)-c1cc(C)ccc1SC2 | 8.91µM* | ? | -98.1* | -10.3% | -11.5%
Cc1cccc(Cc2ccc3ncc(-c4cccc(C(N)=O)c4)n3n2)c1 | / | / | -72.0* | / | /
CCCCCCCCCn1c2c(c(=N)c3c1CCC3)CCCC2 | 3.16µM* | ? | / | 10µM* | 4.11µM*
CCCNC(=O)c1nnsc1S(=O)(=O)c1ccc(Cl)cc1 | 6.31µM* | ? | -99.1* | 31.6µM* | 2.82µM*
CCC(c1nnnn1Cc1ccccc1)N1CCC(n2c(=O)[nH]c3ccccc32)CC1 (stereo not given) | / | / | -60.6* | ? | /
O=C(NNc1nc(-c2ccccc2)cs1)c1ccccc1 | ? | ? | -32.9 | 24.1% | ?
Nc1nn(-c2ccccc2)c(N)c1N=Nc1ccccc1 | ? | ? | 170.8 | -12.7% | ?
COc1cccc(-c2cc(=O)c3cc(NC(=O)c4ccc(N(C)C)cc4)ccc3[nH]2)c1 | -3.9% | ? | / | -19.9% | 0.92µM*
Cc1cc(=O)n(CC(=O)NC(C)c2ccccc2)c2c1c(C)nn2-c1cccc(F)c1 (stereo not given) | / | / | 3.7 | -2.2% | 10.6%[46.1 µM]
CSc1cccc(NC(=S)N2CCC(c3ccccc3)C2)c1 (stereo not given) | -29.4% | ? | -81.7* | 14.6% | ?
NC(=O)CC(NC(=O)Cc1cccc2ccccc12)c1ccc(NC2CCCCCCC2)c([N+](=O)[O-])c1 (stereo not given) | 19.6% | / | -62.5* | -8.8% | /
CCCC[C@]12Cc3c(ccc4ccccc34)[C@H](O1)C1=C(O2)C(=O)c2ccccc2C1=O | / | 22.1%[14.2 µM] | / | / | /
O=CNc1ccc2c3c(cccc13)-c1ccccc1-2 | 2.82µM* | 14.2% | 34.2 | 52.6% | -3.1%
N#CCSc1nc2ccccc2c2nc3ccccc3n12 | ? | ? | -103.1* | ? | 2.7%
CC1CCN(c2ccc(-c3cccc(NC(=O)c4ccco4)c3)nn2)CC1 | ? | 7.94µM* | 37.2 | -23.7% | 2.51µM*
SMILES | HCV inhibitor | Marburg entry inh | HCMV inh | FMDV inh | LASV entry inh
CC(=O)Oc1c(Cl)cc(Cl)cc1/C=C/c1ccc2ccccc2n1 | -19.0% | 20.2% | -17.8 | 17.6% | 14.7%
CCOc1ccc2[nH]c(=O)c(C(c3nnnn3C3CCCCC3)N3CCN(C)CC3)cc2c1 (stereo not given) | -5.4% | 10.6% | -27.9 | 5.8% | -4.6%
Cc1ccc2nc(NC(=O)CSCC(=O)OCC(=O)c3ccc(Br)cc3)sc2c1 | 3.8% | 3.16µM* | -4.0 | 7.94µM* | 7.94µM*
CC(C)(C)OC(=O)N1CCN(C(=O)c2[nH]cnc2C(=O)N[C@@H](Cc2ccccc2)C(=O)OCc2ccccc2)CC1 | 13.1% | / | ? | -17.4% | /
Cc1cc(C)c(NC(=O)c2ccc3nccnc3c2)c(C)c1 | 2.5% | 0.3%[46.1 µM] | -71.6* | 2.9% | 4.2%
Cc1ccccc1NC(=O)C1CCN(S(=O)(=O)c2ccccc2)CC1 | / | / | -77.6* | -9.7% | -16.0%[46.1 µM]
CC(C)Oc1ccc(C(=O)Nc2ccc(Cl)c(S(=O)(=O)Nc3ccc(Cl)cc3)c2)cc1 | ? | ? | -21.5 | -1.1% | 11.2µM*
COc1ccc(-c2[nH]ncc2C(=O)NCc2ccccc2OC)cc1 | / | 15.4%[46.1 µM] | ? | 20.4% | /
CCOc1ccc(C2=NC(c3ccncc3)=Nc3ccc(C)cc3N2)cc1OCC | / | ? | -13.1 | -27.5% | -21.8%[46.1 µM]
COCCCNc1ccn2nc(-c3ccccc3)cc2n1 | / | / | 57.2 | -42.0% | /
O=C(Nc1nc2ccccc2[nH]1)c1cccs1 | 5.3% | -18.6%[46.1 µM] | 20.6 | 8.6% | -5.6%[46.1 µM]
S=C(Nc1ccccc1)N1CCCCC1 | -8.7% | 6.4% | -3.6 | 25.4% | 19.4%
CCOC(=O)c1cnc(-c2ccccc2)nc1-c1ccccc1 | -12.3% | ? | -102.1* | -9.3% | -7.0%[46.1 µM]
CCOC(=O)CCCCCC(=O)Nc1ccc2c(c1)CC(=O)N([C@H](C)CO)C[C@@H](C)[C@H](CN(C)Cc1ccc3c(c1)OCO3)O2 | 16.5% | / | 18.4 | -16.3% | /
CCOC(=O)[C@@]1([C@@H](NC(=O)OC)c2ccccc2)CCCC1=O | / | 12.0%[14.2 µM] | / | / | /
COc1ccc([C@H]2/C=C\CN(C(=O)CC(C)(C)C)[C@@H](C)C(=O)N2Cc2ccc(F)cc2)cc1 | 4.9% | / | -60.0* | ? | /
CN1/C(=C\C(=O)C[n+]2cccc(Br)c2)C(C)(C)c2ccccc21 | -25.2% | -0.9% | -83.3* | ? | ?
COc1ccc(NC(=O)Cn2cc(C(=O)c3ccccc3OC)c(=O)c3ccc(C)nc32)cc1OC | / | / | 11.7 | ? | 26.8%[46.1 µM]
CC(C)c1ccc(Nc2nc(N3CCOCC3)nc(N3CCOCC3)n2)cc1 | / | / | 2.5 | ? | /
Fc1ccc2[nH]c3c(N4CCN(c5ccccc5)CC4)ncnc3c2c1 | 7.94µM* | ? | -97.3* | ? | ?
CC(C)Cc1nnc(NC(=O)CCC(=O)N2CCN(Cc3ccc(F)cc3)CC2)s1 | 22.4µM* | / | -29.1 | -0.2% | /
Cc1c(/C=C/C(=O)c2ccc(O)cc2)cnn1C | ? | -15.4% | -14.4 | 11.1% | 1.2%
O=C(NNC(=O)c1ccncc1)Nc1cccc(C(F)(F)F)c1 | 16.6% | / | -25.4 | 26.8% | /
CSc1nnc(CNS(=O)(=O)c2ccc(F)cc2F)n1-c1ccccc1C | / | / | / | 3.1% | /

High-throughput results as filed in PubChem.
